Data reported in PubChem BioAssay (EPA / NIEHS).
Where “and” joins values, the source holds several entries; their conditions need not be identical. Equal entries are not always repeated. Records with an inconclusive call do not appear. Calls of active or inactive are those of the source. The calls were made as follows, unless noted: active = hit-call score of the fitted dose curve at least 0.9, where 1 is the maximum; inconclusive = response in the unintended direction; inactive = score below 0.9.

Assays:
[1] = TOX21_p53_BLA_p2_viability: Viability Assessment in the Tox21 HCT-116 p53 Agonism Beta-lactamase Assay, Phase 2 (AID 2283591);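 also: compound exposure lasted 16 h at 37 °C; actives lower the ATP signal meaning cytotoxicity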
Summary of the method: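 HCT116 p53-bla cells, 4000/well, dosed after 5 h plating (217-fold dilution of DMSO stocks) and incubated 16 h at 37C. Viability taken as cellular ATP by CellTiter-Glo luminescence after 30 min RT; signal loss marks cytotoxicity.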

[2] = target: Cellular tumor antigen p53 (Homo sapiens) (UniProt P04637); assay: TOX21_p53_BLA_p2_ratio: Tox21 HCT-116 p53 Agonism Beta-lactamase Assay, Ratio, Phase 2 (AID 2283592)
Summary of the method: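 HCT116 p53-bla; 4000 cells/well; 5 h pre-incubation; cpd in DMSO, 217-fold dilution; 16 h 37C/5% CO2; CCF4-AM 2 h RT; Ex 405, Em 460/530 ratio; DMSO = baseline; positive fitting direction.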

[3] = TOX21_p53_BLA_p3_viability: Viability Assessment in the Tox21 HCT-116 p53 Agonism Beta-lactamase Assay, Phase 3 (AID 2283593);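 also: cells exposed to compound for 16 h before reading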
Summary of the method: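 HCT116 cells, 4000/well, dosed 5 h after plating by pin transfer (217-fold dilution from DMSO stock) and incubated 16 h at 37C, 5% CO2. Viability read as ATP luminescence with CellTiter-Glo after 30 min at room temperature.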

[4] = TOX21_p53_BLA_p4_viability: Viability Assessment in the Tox21 HCT-116 p53 Agonism Beta-lactamase Assay, Phase 4 (AID 2283597);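 also: hits lower the luminescence signal meaning cytotoxicity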
Summary of the method: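 Cells plated, 5 h pre-incubation; DMSO compounds pinned (217-fold dilution); 16 h, 37C/5% CO2; CCF4-AM 2 h RT; CellTiter-Glo 30 min RT; luminescence read.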

[5] = target: Cellular tumor antigen p53 (Homo sapiens) (UniProt P04637); assay: TOX21_p53_BLA_p5_ratio: Tox21 HCT-116 p53 Agonism Beta-lactamase Assay, Ratio, Phase 5 (AID 2283599)
Summary of the method: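 HCT-116 p53-bla cells (4000/well) plated 5 h, dosed with compound (217-fold DMSO dilution) for 16 h at 37 C; CCF4-AM substrate 2 h at room temperature. Activity is the 460/530 nm emission ratio (405 nm excitation), fitted in gain-of-signal direction versus DMSO.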

[6] = TOX21_p53_BLA_p5_viability: Viability Assessment in the Tox21 HCT-116 p53 Agonism Beta-lactamase Assay, Phase 5 (AID 2283600)
Summary of the method: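 4000 cells/well; 5 h pre-incubation; DMSO compounds pin-transferred, 217-fold dilution; 16 h, 37C/5% CO2; CCF4-AM 2 h RT; CellTiter-Glo 30 min RT; luminescence.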

[7] = target: Cellular tumor antigen p53 (Homo sapiens) (UniProt P04637); assay: TOX21_p53_BLA_p4_ratio: Tox21 HCT-116 p53 Agonism Beta-lactamase Assay, Ratio, Phase 4 (AID 2283601)
Summary of the method: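 HCT-116 p53 beta-lactamase reporter cells (4000/well) preincubated 5 h, then compound (217-fold dilution of DMSO stock) for 16 h at 37C. CCF4-AM substrate added 2 h at room temperature; 460/530 nm emission ratio fitted upward versus DMSO.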

[8] = CCTE_Harrill_HTTr_Viability_MCF7: CCTE's 6-hour Cell Viability Assessment for the High-Throughput Transcriptomics (HTTr) Platform, in MCF-7 cells cultured in DMEM + 10% fetal bovine serum, Harrill Lab (AID 2284010; active = hit-call score of the fitted dose curve at least 0.9, where 1 is the maximum; inactive = score below 0.9)
Summary of the method: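 Viability measured through PI dye exclusion by high-content imaging at 6 h post-dosing.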

[9] = CCTE_Harrill_HTTr_Apoptosis_MCF7: CCTE's 6-hour Apoptosis Assessment for the High-Throughput Transcriptomics (HTTr) Platform, in MCF-7 cells cultured in DMEM + 10% fetal bovine serum, Harrill Lab (AID 2284011; active = hit-call score of the fitted dose curve at least 0.9, where 1 is the maximum; inactive = score below 0.9)
Summary of the method: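 MCF-7 (DMEM + 10% FBS), 384-well; 8-pt dilution series, 6 h chemical exposure; caspase-3/7 activation via CellEvent Caspase 3/7 Green, HCI; bidirectional fit vs DMSO.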

[10] = CCTE_Harrill_HTTr_CellCount_MCF7: CCTE's Cell Proliferation Assessment for the High-Throughput Transcriptomics (HTTr) Platform, Harrill Lab (AID 2284012);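 also: count of Hoechst-stained nuclei per well by high-content imaging in MCF-7 cells; cells exposed to compound for six hours; intended direction is loss of nuclei count meaning fewer cells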
Summary of the method: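 Nuclei counting (Hoechst, high content imaging) in MCF-7 after a 6 h treatment at eight concentrations. Activity fitted bidirectionally, DMSO as negative control.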

[11] = target: Cellular tumor antigen p53 (Homo sapiens) (UniProt P04637); assay: TOX21_p53_BLA_p3_ratio: Tox21 HCT-116 p53 Agonism Beta-lactamase Assay, Ratio, Phase 3 (AID 2283596)
Summary of the method: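 HCT116 p53-bla cells (4000/well) given compound in DMSO (217-fold dilution) after 5 h, incubated 16 h at 37C. CCF4-AM substrate 2 h at room temperature; 460/530 nm emission ratio, gain fitted against DMSO.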

PGR (gene 5241) [12] = target: PGR (gene 5241) (UniProt P06401); assay: TOX21_PR_BLA_Followup_Agonist_ratio: Tox21 HEK293 Progesterone Receptor (PR) Agonism Beta-lactamase Follow-Up Assay, Ratio (AID 2283933)
Summary of the method: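 Agonist-mode follow-up in HEK293T cells carrying a UAS-driven beta-lactamase reporter, grown in 2% charcoal-stripped serum. Compounds act for 16 hr; activity is the ch2/ch1 cleavage ratio, with same-well CellTiter-Glo viability run in parallel.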

PGR (gene 5241) [13] = target: PGR (gene 5241) (UniProt P06401); assay: TOX21_PR_BLA_Followup_Antagonist_ratio: Tox21 HEK293 Progesterone Receptor (PR) Antagonism Beta-lactamase Follow-Up Assay, Ratio (AID 2283934);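 also: PR-UAS-bla HEK293T cells stimulated with 1 nM R5020 agonist for 16 hr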
Summary of the method: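 Antagonist mode used 1 nM R5020 (final) as agonist on a beta-lactamase reporter line in HEK293T cells. Activity was taken from the substrate cleavage ratio after 16 hr exposure.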

[14] = TOX21_PR_BLA_Followup_Agonist_viability: Viability Assessment in the Tox21 HEK293 Progesterone Receptor (PR) Agonism Beta-lactamase Follow-Up Assay (AID 2283935);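 also: cells exposed to compound for 16 hr at 37 °C; signal loss means lower viability so actives are cytotoxic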
Summary of the method: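 Multiplexed viability counter-screen: ATP-coupled luciferase signal measured after 30 min at room temperature, following 16 hr compound treatment of PR-UAS-bla HEK293T cells grown in charcoal-stripped serum.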

[15] = TOX21_PR_BLA_Followup_Antagonist_viability: Viability Assessment in the Tox21 HEK293 Progesterone Receptor (PR) Antagonism Beta-lactamase Follow-Up Assay (AID 2283936);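 also: hits lower the luminescence signal meaning cytotoxicity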
Summary of the method: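 PR-UAS-bla HEK293T cells (3,000/well, 2% charcoal-stripped FBS) given compound plus R5020 agonist, 16 h at 37C. CellTiter-Glo added after bla read, 30 min at room temperature; luminescence loss indicates cytotoxicity.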

PGR (gene 5241) [16] = target: PGR (gene 5241) (UniProt P06401); assay: TOX21_PR_LUC_Followup_Antagonist: Tox21 HEK293 Progesterone Receptor (PR) Antagonism Luciferase Follow-Up Assay (AID 2283938);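 also: curve fitted upward as signal gain over DMSO baseline despite antagonist label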
Summary of the method: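 Cells are grown 5 days in charcoal-stripped-FBS assay medium, plated, left 5 h, then dosed with compound and incubated 16 h. ONE-Glo reagent is added and luminescence read after 30 min.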

[17] = TOX21_PR_LUC_Followup_Agonist_viability: Viability Assessment in the Tox21 HEK293 Progesterone Receptor (PR) Agonism Luciferase Follow-Up Assay (AID 2283941);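 also: loss of signal means cytotoxicity so actives lower viability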
Summary of the method: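 Luminescent ATP quantitation (CellTiter-Glo) serves as the read-out; a drop flags cytotoxic compounds. Cells are HEK293-PR-A-luc grown in 10% charcoal-stripped FBS, plated 3,000/well, and exposed to compound for 16 h.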

Measured: AC50

Chain of PGR (gene 5241) (P06401 whole entry, looked up): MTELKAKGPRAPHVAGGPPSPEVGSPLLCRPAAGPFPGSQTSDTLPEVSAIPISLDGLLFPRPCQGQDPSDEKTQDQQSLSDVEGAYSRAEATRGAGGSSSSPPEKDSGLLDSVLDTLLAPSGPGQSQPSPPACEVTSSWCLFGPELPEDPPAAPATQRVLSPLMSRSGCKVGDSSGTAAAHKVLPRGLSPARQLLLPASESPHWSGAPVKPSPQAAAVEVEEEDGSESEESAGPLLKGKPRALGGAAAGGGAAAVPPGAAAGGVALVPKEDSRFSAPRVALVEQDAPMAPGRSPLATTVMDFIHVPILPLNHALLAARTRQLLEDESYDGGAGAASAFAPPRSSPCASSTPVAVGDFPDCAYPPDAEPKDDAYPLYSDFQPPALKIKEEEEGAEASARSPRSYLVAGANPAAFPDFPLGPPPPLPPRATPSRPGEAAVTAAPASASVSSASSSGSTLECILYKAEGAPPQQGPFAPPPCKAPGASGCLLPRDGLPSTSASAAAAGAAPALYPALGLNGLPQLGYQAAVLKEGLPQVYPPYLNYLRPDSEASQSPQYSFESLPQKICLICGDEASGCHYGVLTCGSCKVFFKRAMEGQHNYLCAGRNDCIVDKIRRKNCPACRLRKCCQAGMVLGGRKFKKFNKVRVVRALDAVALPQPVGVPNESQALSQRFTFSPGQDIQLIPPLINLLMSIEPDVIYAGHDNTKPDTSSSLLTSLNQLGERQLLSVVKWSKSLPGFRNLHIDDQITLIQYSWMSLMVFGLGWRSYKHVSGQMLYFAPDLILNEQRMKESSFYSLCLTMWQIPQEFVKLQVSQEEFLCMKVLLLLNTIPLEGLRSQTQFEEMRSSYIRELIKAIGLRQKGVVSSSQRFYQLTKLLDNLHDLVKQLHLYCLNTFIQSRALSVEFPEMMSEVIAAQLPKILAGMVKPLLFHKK
Chain of Cellular tumor antigen p53 (Homo sapiens) (P04637 whole entry, looked up): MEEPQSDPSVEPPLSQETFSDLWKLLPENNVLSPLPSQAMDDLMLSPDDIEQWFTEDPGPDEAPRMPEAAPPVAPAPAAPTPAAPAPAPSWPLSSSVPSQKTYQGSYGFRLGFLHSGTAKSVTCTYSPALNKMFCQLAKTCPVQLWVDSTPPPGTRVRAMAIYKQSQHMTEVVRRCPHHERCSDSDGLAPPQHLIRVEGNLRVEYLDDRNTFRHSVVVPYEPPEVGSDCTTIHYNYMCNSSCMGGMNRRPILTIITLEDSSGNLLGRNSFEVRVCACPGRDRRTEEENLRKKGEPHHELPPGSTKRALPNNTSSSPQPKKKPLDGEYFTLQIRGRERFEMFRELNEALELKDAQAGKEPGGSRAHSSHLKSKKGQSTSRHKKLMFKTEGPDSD

Clc1ccc(CSC(Cn2ccnc2)c2ccc(Cl)cc2Cl)cc1 (stereo unspecified)
inactive: [1] | [3] | [4] | [5] | [6]
active: [2] 17.7 µM | [7] 15.4 µM

CCOP(=S)(OCC)Oc1cc(-c2ccccc2)on1
inactive: [1] | [2] | [3] | [4] | [5]

C[N+](C)(C)C
inactive: [1] | [2] | [3] | [4] | [5] | [6]

COC1=CC(=O)O[C@@H](CCc2ccccc2)C1
inactive: [1] | [2] | [3] | [4] | [5] | [6] | [7]

c1ccc(C2CC2)c(OCC2=NCCN2)c1
inactive: [1] | [2] | [3] | [4] | [5] | [6] | [7]

COc1cccc2c1cc([N+](=O)[O-])c1c(C(=O)O)cc3c(c12)OCO3
active: [2] 1.75 µM | [3] 79.8 µM | [5] 13.2 µM | [7] 3.74 µM
inactive: [1] | [4] | [8] | [9] | [10]

COc1cc(N)c(Cl)cc1C(=O)NC1CN2CCC1CC2 (stereo unspecified)
inactive: [1] | [2] | [3] | [11] | [7]

O=C(O)CBr
inactive: [1] | [2] | [3] | [4] | [5] | [6] | [7]

CCOC(=O)C1(c2ccccc2)CCN(CCC(C#N)(c2ccccc2)c2ccccc2)CC1
active: [2] 16.3 µM and 6.96 µM | [5] 56.4 µM and 23.9 µM | [7] 43.7 µM and 8.27 µM | PGR (gene 5241) [13] 13.7 µM
not listed: [8] | [9] | [10] | [11]
inactive: all other assays above
